Assay results reported in the supplement of paper PMC6555819.

Assays:
Experiment in all cases: PBM binding z-score (relative to random genomic background probes); higher = stronger binding; sequences stand for … in GC…GCGATTGACAGCGTAGAATGAAGG
[1] = test system: PPARg:RXRa DBDmut IVT, anti-RXR (DBD mutation: RXRa K156A/R161A, NR concentration 270 nM, RXRa partner concentration 90 nM)
Summary of the method: (§1)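 Binding z-scores were set against random background probes. The data came from custom Agilent 4×180K protein-binding microarrays carrying double-stranded probes with 34-nt variable regions, incubated 1 h with ligand-free nuclear receptor dimers. Partner-specific antibodies detected binding, and scanned fluorescence was regression-normalized.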

[2] = test system: PPARg:RXRa IVT, anti-PPARg (NR concentration 270 nM, RXRa partner concentration 90 nM)
Summary of the method: as §1

[3] = test system: PPARg DBDmut:RXRa IVT, anti-PPARg (DBD mutation: PPARg1 K132A/R137A, NR concentration 270 nM, RXRa partner concentration 90 nM)
Summary of the method: as §1

[4] = test system: PPARg DBDmut IVT, anti-PPARg (DBD mutation: PPARg1 K132A/R137A, NR concentration 270 nM)
Summary of the method: as §1

[5] = test system: PPARg homodimer (NR concentration 180 nM)
Summary of the method: as §1

[6] = test system: PXR:RXRa (NR concentration 270 nM, RXRa partner concentration 90 nM)
Summary of the method: as §1

[7] = test system: PXR homodimer (NR concentration 270 nM)
Summary of the method: as §1

[8] = test system: RARa:RXR (NR concentration 270 nM, RXRa partner concentration 90 nM)
Summary of the method: as §1

[9] = test system: RARa homodimer (NR concentration 270 nM)
Summary of the method: as §1

[10] = test system: RARb:RXRa (NR concentration 270 nM, RXRa partner concentration 90 nM)
Summary of the method: as §1

Sequence	PBM binding z-score [1]	PBM binding z-score [2]	PBM binding z-score [3]	PBM binding z-score [4]	PBM binding z-score [5]	PBM binding z-score [6]	PBM binding z-score [7]	PBM binding z-score [8]	PBM binding z-score [9]	PBM binding z-score [10]
TCTGGGAGGACACGAAGGTCAGAGCTTTCCAGAG	1.04	0.947	-0.643	-0.716	1.05	1.99	0.818	2.19	0.238	3.28
ATACCAAGGTGATCATGAGGTCGTTGATACTAAC	0.474	1.5	0.599	0.991	0.68	3.42	1.96	2.22	0.136	1.49
CAAACTAGATCAAGGTCAAAGTCGGTTTGTGCCA	3.37	3.93	1.86	-0.496	1.73	4.01	1.98	3.96	0.755	3.92
CTCGAAAGGTCGGATGAGGTGAGTATACGGATAA	0.154	0.983	0.973	-0.0346	0.968	3.55	-0.0327	2.62	0.562	3.32
CCAGACAGGTGAGAGGGTAACTCAGCCTCGATTA	0.762	1.58	-0.651	-0.852	0.818	-0.0811	-0.117	0.443	0.0595	0.951
CGGACTGGGGCAGAAAGGTTACCATACCATCCGG	3.24	4.12	-0.341	-0.159	1.44	1.41	0.0628	1.82	0.413	2.12
TCTTGTAGATGAAGCAGGTTAAGAAAGCCTGAGT	1.86	0.0295	0.394	-0.11	0.107	0.195	0.164	0.228	-0.232	-0.0996
CCGAGTAGGTTATGGGGCATCCAGGCAACGGTGA	2.41	3.47	0.134	-0.392	0.993	-0.0112	-0.414	0.287	0.0576	0.965
CCTATTAGTTGACCATAAGGGCTACCGAAGCTCG	0.457	0.104	0.267	0.311	1.99	0.0462	0.632	0.373	1.97	0.623
CCTGCTAGGTCATGGTCAACTAATCTACAGTATG	4.88	4.48	0.715	0.58	1.66	1.82	-0.415	2.94	0.861	4.06
TTACCAGGGTGAAAGGTCGTTGATGCACGCCTTG	2.27	4.77	0.849	0.523	3.33	4.25	0.522	5.93	0.262	2.59
AGAATGAGGTTTTTAAGATCAGGGAATTGCGGTC	0.514	0.257	0.355	-0.0253	-0.582	-0.38	-0.508	-0.216	0.273	0.0304
CTCGAAAGGCCGGTTGAGGTGAGTATACGGATAA	-0.491	-0.359	-0.611	-0.528	-1.35	-0.133	-0.38	1.91	-1.14	0.703
TCATATAGGTAAATGCTAGGTGATAGTCCGATCT	4.05	2.45	0.855	0.985	0.409	0.395	0.368	0.797	1.3	0.301
CCTCCTGGGCCAAAGGTCATTGATTCCAATGCTC	1.03	4.67	-0.712	-0.452	3.43	5.26	1.79	5.99	0.948	4.3
AATACAGGGTCATCGTTGGCCAGAGTACGCACAG	2.72	4.4	1.78	2.43	2.34	4.57	0.72	5.31	1.34	4.37
GCTAGCAGGCCATGTGGGTCACTCAATGACGGGC	2.25	3.4	-0.133	-0.744	-0.23	0.289	-0.533	0.567	-0.664	1.26
ATAAGTAGGTTATCGGGTCATTCAGTTTGCGCAT	7.58	7.8	5.22	5.33	3.5	3.91	7.66	3.84	2.2	2.61
AGTCAAAGTCCACTAGGTAACGTAAGATTCAGCT	1.22	1.83	0.418	0.228	0.527	-0.372	0.0413	-0.205	0.764	1.44
ACTAGCAGGCCAAGTATGGGTCACTCAAACAAAG	1.16	1.82	-0.278	-0.249	0.52	0.911	-0.49	1.85	-0.747	1.58
TCTAGTTGGTCAACGGTCACACACTCGAAATGCG	2.4	2.99	0.499	0.932	1.48	0.697	0.127	0.78	1.23	2.31
TCTCGGCGGACACGAAGGTCAGAGCTTTCCAGAG	0.413	0.291	-0.613	-1.55	0.53	1.09	-0.42	1.09	-0.212	2.45
CGTCCAAGGTCAAAGGTCAGTGTAGAGATGACGG	4.11	5.93	0.888	1.64	5.56	7.16	1.91	8.91	3.88	5.94
TCATATCGGTAAATGCTAGGTGAAAGTCCGATCT	1.8	1.17	0.763	0.728	0.249	0.387	-0.111	0.463	-0.336	0.381
